Drawing on PubChem BioAssay (NCI), this text covers growth for seven molecules.

Test systems include NCI-H23 lung; NCI-H226 lung; NCI-H322M lung; HOP-62 NSCLC; NCI-H460 lung; HOP-92 NSCLC; NCI-H522 lung; A549/ATCC NSCLC; 786-0 renal; COLO 205 colon; DU-145 prostate; K-562 leukemia; MALME-3M melanoma; MDA-MB-231 breast; RXF 393 renal; SF-268 CNS; SF-295 CNS; SF-539 CNS; UACC-257 melanoma; M14 melanoma.
Holding throughout (test): NCI-60 one-dose screen, 48 h (100 = growth as untreated, 0 = no growth, -100 = all killed)
Holding throughout (conditions): 10 µM unless noted

Molecules are shown by their SMILES. About 83,000 compounds went through this panel and 20% of them were active in at least one assay; those are over-represented in the sample as a whole.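 Results are percent growth after 48 hours of single-concentration exposure. 100 means growth as in untreated cells, lower positive values show inhibition; negative values down to -100 show cell death.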 A number with no mark means an inactive call. The source made the active and inactive calls. Rule for the calls: active = growth percent below 10; inactive = the rest.

Regarding `COc1ccc2c(c1)c(-c1nc(-c3cn(C)c4ncccc34)cs1)cn2CCCCN1CCOCC1`, the growth in the assay on NCI-H23 lung is 78.4%; with NCI-H226 lung it was 70.1%; in the assay with NCI-H322M lung, 65.9%; in the assay on HOP-62 NSCLC, 30.9%; in the assay with NCI-H460 lung it was -31.9% (active); in the assay with HOP-92 NSCLC, 47.9%. In addition, the growth is 3.68% (active) in the assay on NCI-H522 lung; 48.3% with A549/ATCC NSCLC; -71.7% (active) in the assay with 786-0 renal; -91.7% (active) in the assay with COLO 205 colon; 46.8% in the assay on DU-145 prostate; -41% (active) in the assay with K-562 leukemia. Moreover, the growth was -59.5% (active) with MALME-3M melanoma; 5.75% (active) in the assay with MDA-MB-231 breast; 0.734% (active) in the assay with RXF 393 renal; 52.8% in the assay on SF-268 CNS; -48.5% (active) in the assay with SF-295 CNS; 30.8% in the assay with SF-539 CNS. Also, the growth in the assay with UACC-257 melanoma was 63.5%; in the assay on M14 melanoma, -66.9% (active).
Regarding `C[C@]12CC[C@H](O)C[C@@H]1CC[C@@H]1[C@@H]2CC[C@]2(C)OC(=O)CC[C@@H]12`, the growth in the assay with NCI-H23 lung is 108%; with NCI-H226 lung, 102%; in the assay with NCI-H322M lung, 87.2%; in the assay with HOP-62 NSCLC, 97.3%; in the assay with NCI-H460 lung it was 109%; in the assay on HOP-92 NSCLC, 91.1%. For the same molecule, the growth was 81.2% in the assay on NCI-H522 lung; 72.8% in the assay on A549/ATCC NSCLC; 88.7% with 786-0 renal; 72.5% in the assay on COLO 205 colon; 107% in the assay on DU-145 prostate; 118% in the assay on K-562 leukemia. The growth in the assay with MALME-3M melanoma is 82.7%; in the assay on MDA-MB-231 breast, 91.1%; in the assay on RXF 393 renal, 117%; with SF-268 CNS, 98.7%; in the assay on SF-295 CNS, 93.9%; with SF-539 CNS, 95.9%. For the same molecule, the growth with UACC-257 melanoma is 73.7%; with M14 melanoma it was 100%.
With `CCCCS(=O)(=O)Cl`, the growth in the assay on NCI-H23 lung is 108%; in the assay on NCI-H226 lung it was 100%; in the assay with NCI-H322M lung, 111%; in the assay with HOP-62 NSCLC it was 122%; in the assay on NCI-H460 lung, 106%; with HOP-92 NSCLC it was 97.4%. The growth in the assay with NCI-H522 lung is 99.8%; in the assay on A549/ATCC NSCLC it was 109%; in the assay on 786-0 renal, 103%; in the assay with COLO 205 colon, 109%; in the assay with DU-145 prostate it was 113%; in the assay with K-562 leukemia it was 107%. Besides, the growth in the assay with MALME-3M melanoma is 108%; in the assay with MDA-MB-231 breast, 111%; in the assay with RXF 393 renal it was 112%; in the assay with SF-268 CNS it was 108%; in the assay on SF-295 CNS, 102%; with SF-539 CNS, 99%. Further, the growth in the assay on UACC-257 melanoma was 110%; in the assay with M14 melanoma, 99.1%.
As for `O=[N+]([O-])c1cc(Cl)c(Cl)c([N+](=O)[O-])c1Cl`, the growth was 85.6% in the assay on NCI-H23 lung; 81.4% in the assay on NCI-H226 lung; 123% with NCI-H322M lung; 119% in the assay with HOP-62 NSCLC; 99.7% with NCI-H460 lung; 74.9% with HOP-92 NSCLC. For the same molecule, the growth in the assay with NCI-H522 lung was -86.7% (active); in the assay on A549/ATCC NSCLC, 92.5%; in the assay on 786-0 renal it was 114%; with COLO 205 colon it was -23.8% (active); in the assay with DU-145 prostate, 85.4%; with K-562 leukemia, 7.08% (active). Further, the growth in the assay with MALME-3M melanoma is -26% (active); in the assay with MDA-MB-231 breast it was 91.8%; with RXF 393 renal, 55.5%; in the assay on SF-268 CNS, 84.2%; with SF-295 CNS, 134%; with SF-539 CNS, 103%. Besides, the growth is 16.1% in the assay on UACC-257 melanoma and 3.65% (active) in the assay on M14 melanoma.
As to `C#COc1cccc(Nc2ncnc3cc(NC(=O)CF)ccc23)c1`, the growth in the assay with NCI-H23 lung was 81.4% [6.25 µM]; in the assay on NCI-H226 lung, 83.4% [6.25 µM]; in the assay with NCI-H322M lung, 70.5% [6.25 µM]; with HOP-62 NSCLC it was 30.3% [6.25 µM]; in the assay with NCI-H460 lung, 21.4% [6.25 µM]; in the assay with HOP-92 NSCLC, 47.7% [6.25 µM]. Further, the growth in the assay on NCI-H522 lung was -25.3% [6.25 µM] (active); in the assay on A549/ATCC NSCLC, 40% [6.25 µM]; in the assay on 786-0 renal, 30.7% [6.25 µM]; in the assay on COLO 205 colon, 13.2% [6.25 µM]; in the assay on DU-145 prostate, 76.1% [6.25 µM]; in the assay on K-562 leukemia it was 7.01% [6.25 µM] (active). Further, the growth with MALME-3M melanoma was 60.9% [6.25 µM]; with MDA-MB-231 breast it was 50.9% [6.25 µM]; in the assay with RXF 393 renal, 84.4% [6.25 µM]; in the assay with SF-268 CNS, 51.8% [6.25 µM]; in the assay with SF-295 CNS, 29.9% [6.25 µM]; in the assay with SF-539 CNS, 29.3% [6.25 µM]. In addition, the growth with UACC-257 melanoma was 40.4% [6.25 µM]; in the assay with M14 melanoma, 18.7% [6.25 µM].
In the case of `C[C@]12CCC3[C@@H](C[C@@H]4SC(Nc5ccccc5)=N[C@@]45CC(=O)CC[C@]35C)[C@@H]1CCC2=O` (stereo not given in full), the growth was 42.5% in the assay with NCI-H23 lung; 49.4% in the assay with NCI-H226 lung; 58.2% in the assay with NCI-H322M lung; 12.6% in the assay with HOP-62 NSCLC; -13% (active) in the assay on NCI-H460 lung; -18.2% (active) in the assay on HOP-92 NSCLC. For the same molecule, the growth in the assay with NCI-H522 lung is -66% (active); in the assay on A549/ATCC NSCLC, 33.5%; in the assay on 786-0 renal, -45% (active); in the assay with COLO 205 colon, -46.3% (active); in the assay with DU-145 prostate, -14.7% (active); in the assay on K-562 leukemia, 1.87% (active). Also, the growth is 8.73% (active) in the assay with MALME-3M melanoma; 5.67% (active) in the assay on MDA-MB-231 breast; -63.8% (active) in the assay with RXF 393 renal; 27% in the assay with SF-268 CNS; 24.2% in the assay on SF-295 CNS; -44.8% (active) with SF-539 CNS. The growth is 3.21% (active) with UACC-257 melanoma and 0.48% (active) in the assay with M14 melanoma.
With `CC[C@H](C)[C@H](NC(=O)c1cnccn1)C(=O)N(C)[C@H](C[C@@H](OC(C)=O)c1nc(C(=O)N[C@@H](Cc2ccccc2)C[C@H](C)C(=O)OC)cs1)C(C)C`, the growth was 26.2% with NCI-H23 lung; 33.6% in the assay with NCI-H226 lung; 46.3% with NCI-H322M lung; 17.6% in the assay on HOP-62 NSCLC; 8.2% (active) in the assay on NCI-H460 lung; 16.9% in the assay on HOP-92 NSCLC. Further, the growth is -24.6% (active) in the assay with NCI-H522 lung; 19.2% with A549/ATCC NSCLC; 24.2% with 786-0 renal; -20.3% (active) in the assay on COLO 205 colon; 6.92% (active) with DU-145 prostate; 5.13% (active) in the assay on K-562 leukemia. Further, the growth with MALME-3M melanoma is 69.6%; with MDA-MB-231 breast it was -4.71% (active); in the assay on RXF 393 renal, 17.4%; in the assay with SF-268 CNS, 19.4%; in the assay with SF-295 CNS, -5.89% (active); in the assay on SF-539 CNS, -21.9% (active). In addition, the growth is 44.3% in the assay on UACC-257 melanoma and -5.51% (active) in the assay with M14 melanoma.
